# According to PMC11006913:
# Residue numbers refer to the chain shown, from its start.
# What was measured:
# Test in all cases: PBM; 200 nM protein, PBS
# Conditions in all cases: dsDNA, one strand shown
# [1] = biological target: NKX2-5 (Homo sapiens, UniProt P52952 125-210, R139K)
# [2] = biological target: T1, NKX2-4 (Homo sapiens, UniProt Q9H2Z4 175-261, P217L)
# T1 sequence: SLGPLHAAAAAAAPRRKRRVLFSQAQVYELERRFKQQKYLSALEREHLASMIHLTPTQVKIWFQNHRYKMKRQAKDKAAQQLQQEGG
# [3] = biological target: T2, NKX2-4 (Homo sapiens, UniProt Q9H2Z4 175-261, T231S)
# T2 sequence: T1 sequence with L43P, T57S
# [4] = biological target: T3, NKX2-4 (Homo sapiens, UniProt Q9H2Z4 175-261)
# T3 sequence: T1 sequence with L43P
# [5] = biological target: T4, NKX2-6 (Homo sapiens, UniProt A6NCS4 118-204, R150C)
# T4 sequence: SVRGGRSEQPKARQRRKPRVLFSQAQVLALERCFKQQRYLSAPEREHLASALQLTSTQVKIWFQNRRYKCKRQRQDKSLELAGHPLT
# [6] = biological target: T5, NKX2-6 (Homo sapiens, UniProt A6NCS4 118-204)
# T5 sequence: T4 sequence with C33R
# [7] = biological target: T6, NKX2-4 (Homo sapiens, UniProt Q9H2Z4 175-261, R246Q)
# T6 sequence: T1 sequence with L43P, R72Q
# [8] = biological target: T7, NKX2-6 (Homo sapiens, UniProt A6NCS4 118-204, F151L)
# T7 sequence: T4 sequence with C33R, F34L
# [9] = biological target: NKX3-2 (Homo sapiens, UniProt P78367 192-278, P234S)
# NKX3-2 (Homo sapiens, UniProt P78367 192-278, P234S), sequence (P78367 192-278 P234S): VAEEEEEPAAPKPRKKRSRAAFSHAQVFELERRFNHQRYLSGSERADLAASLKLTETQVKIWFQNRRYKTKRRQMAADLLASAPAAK
# [10] = biological target: NKX2-5 (Homo sapiens, UniProt P52952 125-210)
# NKX2-5 (Homo sapiens, UniProt P52952 125-210), sequence (P52952 125-210): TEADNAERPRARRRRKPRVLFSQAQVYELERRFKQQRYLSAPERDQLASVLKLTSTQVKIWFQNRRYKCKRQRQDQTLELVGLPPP
# [11] = biological target: NKX3-2 (Homo sapiens, UniProt P78367 192-278)
# NKX3-2 (Homo sapiens, UniProt P78367 192-278), sequence (P78367 192-278): as the sequence (P78367 192-278 P234S) above, with S43P counted along it
# NKX2-5 (Homo sapiens, UniProt P52952 125-210, R139K), sequence (P52952 125-210 R139K): as the sequence (P52952 125-210) above, with R15K counted along it
Sequence,binding signal [1],binding signal [2],binding signal [3],binding signal [4],binding signal [5],binding signal [6],binding signal [7],binding signal [8],binding signal [9],binding signal [10],binding signal [11]
CACTTAAA,"13.1 upbm affinity estimate (log intensity, higher = more binding, comparable within an allelic series)","12.7 upbm affinity estimate (log intensity, higher = more binding, comparable within an allelic series)","13.1 upbm affinity estimate (log intensity, higher = more binding, comparable within an allelic series)","12.6 upbm affinity estimate (log intensity, higher = more binding, comparable within an allelic series)","12 upbm affinity estimate (log intensity, higher = more binding, comparable within an allelic series)","13.8 upbm affinity estimate (log intensity, higher = more binding, comparable within an allelic series)","13.2 upbm affinity estimate (log intensity, higher = more binding, comparable within an allelic series)","11.4 upbm affinity estimate (log intensity, higher = more binding, comparable within an allelic series)","12.7 upbm affinity estimate (log intensity, higher = more binding, comparable within an allelic series)","13 upbm affinity estimate (log intensity, higher = more binding, comparable within an allelic series)","12.8 upbm affinity estimate (log intensity, higher = more binding, comparable within an allelic series)"
GCACTTCA,"12.5 upbm affinity estimate (log intensity, higher = more binding, comparable within an allelic series)","12.6 upbm affinity estimate (log intensity, higher = more binding, comparable within an allelic series)","13 upbm affinity estimate (log intensity, higher = more binding, comparable within an allelic series)","12.5 upbm affinity estimate (log intensity, higher = more binding, comparable within an allelic series)","11.7 upbm affinity estimate (log intensity, higher = more binding, comparable within an allelic series)","13.3 upbm affinity estimate (log intensity, higher = more binding, comparable within an allelic series)","13.2 upbm affinity estimate (log intensity, higher = more binding, comparable within an allelic series)","11.1 upbm affinity estimate (log intensity, higher = more binding, comparable within an allelic series)","12.6 upbm affinity estimate (log intensity, higher = more binding, comparable within an allelic series)","12.4 upbm affinity estimate (log intensity, higher = more binding, comparable within an allelic series)","12.6 upbm affinity estimate (log intensity, higher = more binding, comparable within an allelic series)"
AAGTACTC,"12.7 upbm affinity estimate (log intensity, higher = more binding, comparable within an allelic series)","12.7 upbm affinity estimate (log intensity, higher = more binding, comparable within an allelic series)","13.1 upbm affinity estimate (log intensity, higher = more binding, comparable within an allelic series)","12.6 upbm affinity estimate (log intensity, higher = more binding, comparable within an allelic series)","11.8 upbm affinity estimate (log intensity, higher = more binding, comparable within an allelic series)","13.6 upbm affinity estimate (log intensity, higher = more binding, comparable within an allelic series)","13.2 upbm affinity estimate (log intensity, higher = more binding, comparable within an allelic series)","10.8 upbm affinity estimate (log intensity, higher = more binding, comparable within an allelic series)","12.7 upbm affinity estimate (log intensity, higher = more binding, comparable within an allelic series)","12.6 upbm affinity estimate (log intensity, higher = more binding, comparable within an allelic series)","12.8 upbm affinity estimate (log intensity, higher = more binding, comparable within an allelic series)"
CTACTTGA,"12.3 upbm affinity estimate (log intensity, higher = more binding, comparable within an allelic series)","12.6 upbm affinity estimate (log intensity, higher = more binding, comparable within an allelic series)","13 upbm affinity estimate (log intensity, higher = more binding, comparable within an allelic series)","12.4 upbm affinity estimate (log intensity, higher = more binding, comparable within an allelic series)","11.6 upbm affinity estimate (log intensity, higher = more binding, comparable within an allelic series)","13.3 upbm affinity estimate (log intensity, higher = more binding, comparable within an allelic series)","13.1 upbm affinity estimate (log intensity, higher = more binding, comparable within an allelic series)","10.5 upbm affinity estimate (log intensity, higher = more binding, comparable within an allelic series)",,"12.3 upbm affinity estimate (log intensity, higher = more binding, comparable within an allelic series)",
TACTTGAA,"12.6 upbm affinity estimate (log intensity, higher = more binding, comparable within an allelic series)","12.7 upbm affinity estimate (log intensity, higher = more binding, comparable within an allelic series)","13.2 upbm affinity estimate (log intensity, higher = more binding, comparable within an allelic series)","12.6 upbm affinity estimate (log intensity, higher = more binding, comparable within an allelic series)","11.6 upbm affinity estimate (log intensity, higher = more binding, comparable within an allelic series)","13.4 upbm affinity estimate (log intensity, higher = more binding, comparable within an allelic series)","13.3 upbm affinity estimate (log intensity, higher = more binding, comparable within an allelic series)","10.8 upbm affinity estimate (log intensity, higher = more binding, comparable within an allelic series)",,"12.5 upbm affinity estimate (log intensity, higher = more binding, comparable within an allelic series)",
ATAAGTGG,"13.2 upbm affinity estimate (log intensity, higher = more binding, comparable within an allelic series)","12.8 upbm affinity estimate (log intensity, higher = more binding, comparable within an allelic series)","13.2 upbm affinity estimate (log intensity, higher = more binding, comparable within an allelic series)","12.7 upbm affinity estimate (log intensity, higher = more binding, comparable within an allelic series)","12.4 upbm affinity estimate (log intensity, higher = more binding, comparable within an allelic series)","13.9 upbm affinity estimate (log intensity, higher = more binding, comparable within an allelic series)","13.3 upbm affinity estimate (log intensity, higher = more binding, comparable within an allelic series)","11.4 upbm affinity estimate (log intensity, higher = more binding, comparable within an allelic series)","13.1 upbm affinity estimate (log intensity, higher = more binding, comparable within an allelic series)","13.1 upbm affinity estimate (log intensity, higher = more binding, comparable within an allelic series)","13.1 upbm affinity estimate (log intensity, higher = more binding, comparable within an allelic series)"
ACAAGTGG,"12.9 upbm affinity estimate (log intensity, higher = more binding, comparable within an allelic series)","12.6 upbm affinity estimate (log intensity, higher = more binding, comparable within an allelic series)","13.1 upbm affinity estimate (log intensity, higher = more binding, comparable within an allelic series)","12.5 upbm affinity estimate (log intensity, higher = more binding, comparable within an allelic series)","12 upbm affinity estimate (log intensity, higher = more binding, comparable within an allelic series)","13.7 upbm affinity estimate (log intensity, higher = more binding, comparable within an allelic series)","13.2 upbm affinity estimate (log intensity, higher = more binding, comparable within an allelic series)","10.8 upbm affinity estimate (log intensity, higher = more binding, comparable within an allelic series)","12.6 upbm affinity estimate (log intensity, higher = more binding, comparable within an allelic series)","12.8 upbm affinity estimate (log intensity, higher = more binding, comparable within an allelic series)","12.7 upbm affinity estimate (log intensity, higher = more binding, comparable within an allelic series)"
AAGTACTT,"13.2 upbm affinity estimate (log intensity, higher = more binding, comparable within an allelic series)","12.9 upbm affinity estimate (log intensity, higher = more binding, comparable within an allelic series)","13.3 upbm affinity estimate (log intensity, higher = more binding, comparable within an allelic series)","12.7 upbm affinity estimate (log intensity, higher = more binding, comparable within an allelic series)","12.1 upbm affinity estimate (log intensity, higher = more binding, comparable within an allelic series)","13.8 upbm affinity estimate (log intensity, higher = more binding, comparable within an allelic series)","13.3 upbm affinity estimate (log intensity, higher = more binding, comparable within an allelic series)","11.5 upbm affinity estimate (log intensity, higher = more binding, comparable within an allelic series)","12.6 upbm affinity estimate (log intensity, higher = more binding, comparable within an allelic series)","13 upbm affinity estimate (log intensity, higher = more binding, comparable within an allelic series)","12.7 upbm affinity estimate (log intensity, higher = more binding, comparable within an allelic series)"
AAGTGGAT,"12.5 upbm affinity estimate (log intensity, higher = more binding, comparable within an allelic series)","12.5 upbm affinity estimate (log intensity, higher = more binding, comparable within an allelic series)","12.8 upbm affinity estimate (log intensity, higher = more binding, comparable within an allelic series)","12.3 upbm affinity estimate (log intensity, higher = more binding, comparable within an allelic series)","11.8 upbm affinity estimate (log intensity, higher = more binding, comparable within an allelic series)","13.3 upbm affinity estimate (log intensity, higher = more binding, comparable within an allelic series)","12.9 upbm affinity estimate (log intensity, higher = more binding, comparable within an allelic series)","10.7 upbm affinity estimate (log intensity, higher = more binding, comparable within an allelic series)","12.8 upbm affinity estimate (log intensity, higher = more binding, comparable within an allelic series)","12.5 upbm affinity estimate (log intensity, higher = more binding, comparable within an allelic series)","12.8 upbm affinity estimate (log intensity, higher = more binding, comparable within an allelic series)"
CCACTTAC,"13 upbm affinity estimate (log intensity, higher = more binding, comparable within an allelic series)","12.6 upbm affinity estimate (log intensity, higher = more binding, comparable within an allelic series)","12.9 upbm affinity estimate (log intensity, higher = more binding, comparable within an allelic series)","12.4 upbm affinity estimate (log intensity, higher = more binding, comparable within an allelic series)","12.2 upbm affinity estimate (log intensity, higher = more binding, comparable within an allelic series)","13.7 upbm affinity estimate (log intensity, higher = more binding, comparable within an allelic series)","13 upbm affinity estimate (log intensity, higher = more binding, comparable within an allelic series)","11 upbm affinity estimate (log intensity, higher = more binding, comparable within an allelic series)","13.2 upbm affinity estimate (log intensity, higher = more binding, comparable within an allelic series)","12.8 upbm affinity estimate (log intensity, higher = more binding, comparable within an allelic series)","13.3 upbm affinity estimate (log intensity, higher = more binding, comparable within an allelic series)"
CACTTAAC,"12.8 upbm affinity estimate (log intensity, higher = more binding, comparable within an allelic series)","12.5 upbm affinity estimate (log intensity, higher = more binding, comparable within an allelic series)","12.9 upbm affinity estimate (log intensity, higher = more binding, comparable within an allelic series)","12.4 upbm affinity estimate (log intensity, higher = more binding, comparable within an allelic series)","11.8 upbm affinity estimate (log intensity, higher = more binding, comparable within an allelic series)","13.7 upbm affinity estimate (log intensity, higher = more binding, comparable within an allelic series)","13.1 upbm affinity estimate (log intensity, higher = more binding, comparable within an allelic series)","11.2 upbm affinity estimate (log intensity, higher = more binding, comparable within an allelic series)","12.9 upbm affinity estimate (log intensity, higher = more binding, comparable within an allelic series)","12.8 upbm affinity estimate (log intensity, higher = more binding, comparable within an allelic series)","12.9 upbm affinity estimate (log intensity, higher = more binding, comparable within an allelic series)"
ATAAGTGC,"13 upbm affinity estimate (log intensity, higher = more binding, comparable within an allelic series)","12.7 upbm affinity estimate (log intensity, higher = more binding, comparable within an allelic series)","13.1 upbm affinity estimate (log intensity, higher = more binding, comparable within an allelic series)","12.6 upbm affinity estimate (log intensity, higher = more binding, comparable within an allelic series)","12.2 upbm affinity estimate (log intensity, higher = more binding, comparable within an allelic series)","13.8 upbm affinity estimate (log intensity, higher = more binding, comparable within an allelic series)","13.3 upbm affinity estimate (log intensity, higher = more binding, comparable within an allelic series)","11.4 upbm affinity estimate (log intensity, higher = more binding, comparable within an allelic series)","12.9 upbm affinity estimate (log intensity, higher = more binding, comparable within an allelic series)","12.9 upbm affinity estimate (log intensity, higher = more binding, comparable within an allelic series)","13 upbm affinity estimate (log intensity, higher = more binding, comparable within an allelic series)"
